PubChem BioAssay (Tox21)
Inconclusive results are not listed. The source made the active and inactive calls. Unless noted, the call rests on the fitted dose curve; in most records, active means well fitted curve in the direction sought with a large enough effect in the repeat runs; inconclusive means weak or mixed curves; inactive means no such curve, though single readings can be large; an effect the other way counts as inactive or inconclusive.

Legend:
[1] = biological target: Peroxisome proliferator-activated receptor gamma (Homo sapiens) (UniProt P37231); assay: qHTS assay to identify small molecule antagonists of the peroxisome proliferator-activated receptor gamma (PPARg) signaling pathway (AID 743191; calls by dose curve; further: series mostly up to about 63 µM; nearly all actives have a fitted effect of over 30% in size)
Summary of the method: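 GeneBLAzer PPARg UAS-bla HEK293H cells carrying a UAS-driven beta-lactamase reporter were plated at 3000 cells/well, preincubated 5 h at 37C, then given compound for 17 h at 37C; LiveBLAzer B/G FRET substrate was read after 1 h at room temperature.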

[2] = qHTS assay to identify small molecule antagonists of the peroxisome proliferator-activated receptor gamma (PPARg) signaling pathway - cell viability counter screen (AID 743194); further: nearly all actives have a fitted effect of over 55% in size
Summary of the method: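 PPARg-UAS-bla HEK293H cells were plated, rested 5 h at 37 C, then treated with compounds plus rosiglitazone (50 nM final) for 17 h at 37 C; viability was then read by CellTiter-Glo luminescence after 30 min at room temperature.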

[3] = qHTS assay for small molecule agonists of the antioxidant response element (ARE) signaling pathway (AID 743202; active means well fitted activation curve with a large enough effect in the signal ratio in the repeat runs, not every such curve was filed as active; the % refers to the signal ratio)
Summary of the method: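 Following a 16 h, 37 C exposure of reporter HepG2 cells (ARE-driven beta-lactamase, 2,000 cells/well) to compounds, FRET substrate was applied for 2 h at room temperature and fluorescence intensity recorded.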

[4] = qHTS assay for small molecule agonists of the antioxidant response element (ARE) signaling pathway - cell viability counter screen (AID 743203; calls by dose curve; further: nearly all actives have a fitted effect of over 55% in size)
Summary of the method: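 Viability counter screen: CellTiter-Glo luminescence, read after 30 min at room temperature, in ARE-bla HepG2 wells. Compound exposure lasted 16 h at 37C/5% CO2, following a 5 h pre-incubation of the cells after plating.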

[5] = qHTS assay for small molecule activators of the heat shock response signaling pathway - cell viability counter screen (AID 743209); further: nearly all actives have a fitted effect of over 50% in size
Summary of the method: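 Cytotoxicity counter screen run in the same wells as the heat-shock bla reporter assay: HeLa HSE-bla cells, 5 h compound exposure at 37 C, viability read by CellTiter-Glo luminescence.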

[6] = qHTS assay for small molecule activators of the heat shock response signaling pathway (AID 743210; active means well fitted activation curve with a large enough effect in the signal ratio in the repeat runs, with a control signal flat, not every such curve was filed as active; the % refers to the signal ratio; further: series mostly up to about 63 µM)
Summary of the method: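 Heat shock element–beta-lactamase HeLa reporter cells; qHTS with compounds for 5 h at 37 C; detection by FRET substrate fluorescence after 2.5 h at RT.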

[7] = qHTS assay to identify small molecule agonists of the peroxisome proliferator-activated receptor delta (PPARd) signaling pathway - cell viability counter screen (AID 743211); further: nearly all actives have a fitted effect of over 55% in size
Summary of the method: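 PPARd-bla HEK293H cells (3000/well) were pre-incubated 5 h at 37 C, then exposed to compound for 17 h at 37 C. After 2 h with LiveBLAzer substrate, CellTiter-Glo was added to the same wells; luminescence read after 30 min at room temperature.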

[8] = biological target: Peroxisome proliferator-activated receptor delta (Homo sapiens) (UniProt Q03181); assay: qHTS assay to identify small molecule agonists of the peroxisome proliferator-activated receptor delta (PPARd) signaling pathway (AID 743212; calls by dose curve)
Summary of the method: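 Beta-lactamase reporter read by fluorescence (LiveBLAzer B/G FRET, 2 h, room temperature). Test agents, in DMSO, incubated at 37 C with PPARd-bla HEK293H cells.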

[9] = qHTS assay to identify small molecule antagonists of the peroxisome proliferator-activated receptor delta (PPARd) signaling pathway - cell viability counter screen (AID 743213); further: nearly all actives have a fitted effect of over 50% in size
Summary of the method: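 Cytotoxicity counter screen: CellTiter-Glo luminescence read 30 min after addition, in the same wells as the reporter assay. There, PPARd UAS-bla HEK293H cells (3000/well) were treated 17 h at 37 C with compound and 300 nM L165041.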

[10] = qHTS assay to identify small molecule agonists of the farnesoid-X-receptor (FXR) signaling pathway - cell viability counter screen (AID 743218); further: nearly all actives have a fitted effect of over 45% in size
Summary of the method: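 Viability counter screen in the same wells: CellTiter-Glo luminescence, 30 min room-temperature incubation, measured after the beta-lactamase read. Cells were GeneBLAzer FXR-UAS-bla HEK 293T, compound-treated 16 h at 37C.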

[11] = qHTS assay to identify small molecule antagonists of the farnesoid-X-receptor (FXR) signaling pathway - cell viability counter screen (AID 743221; active means well fitted cell-killing curve with a large enough effect in the repeat runs, not every such curve was filed as active; further: nearly all actives have a fitted effect of over 50% in size)
Summary of the method: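 GeneBLAzer FXR-UAS-bla HEK 293T cells, compound plus chenodeoxycholic acid (50 uM final), 16 h at 37 C. CellTiter-Glo added to the same wells after the beta-lactamase read; luminescence read after 30 min at room temperature as viability.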

[12] = biological target: Vitamin D3 receptor (Homo sapiens) (UniProt P11473); assay: qHTS assay to identify small molecule agonists of the vitamin D receptor (VDR) signaling pathway (AID 743222; calls by dose curve)
Summary of the method: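 Agonist mode, beta-lactamase reporter: fluorescence from LiveBLAzer B/G FRET substrate (2 h, room temperature) read after 16 h compound treatment at 37 C of VDR-bla cells, which were pre-incubated 4 h after seeding.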

[13] = qHTS assay to identify small molecule that activate the aryl hydrocarbon receptor (AhR) signaling pathway - cell viability counter screen (AID 743086);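 further: HepG2 liver cells carrying the AhR DRE luciferase reporter; series mostly up to about 70 µM; nearly all actives have a fitted effect of over 45% in size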
Summary of the method: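 HepG2-AhR-luc (HG2L7.5c1) cells, 4000/well, were preincubated 5 h at 37C, exposed to compound in qHTS format for 24 hr at 37C, then given CellTiter-Fluor for 30 min; viability was read as fluorescence in the reporter wells.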

[14] = biological target: Peroxisome proliferator-activated receptor delta (Homo sapiens) (UniProt Q03181); assay: qHTS assay to identify small molecule antagonists of the peroxisome proliferator-activated receptor delta (PPARd) signaling pathway (AID 743215; active means well fitted inhibition curve with a large enough effect in the signal ratio in the repeat runs, not every such curve was filed as active; the % refers to the signal ratio;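 further: cells stimulated with agonist L165041 at 300 nM final during compound exposure; series mostly up to about 62 µM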)
Summary of the method: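 Agonist L165041 (300 nM final) added with compound to PPARd-bla HEK293H UAS-bla reporter cells; 17 h incubation at 37 C. Read-out: LiveBLAzer FRET substrate, 2 h at room temperature, fluorescence intensity.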

[15] = biological target: Vitamin D3 receptor (Homo sapiens) (UniProt P11473); assay: qHTS assay to identify small molecule antagonists of the vitamin D receptor (VDR) signaling pathway (AID 743223; active means well fitted inhibition curve with a large enough effect in the signal ratio in the repeat runs, not every such curve was filed as active; the % refers to the signal ratio)
Summary of the method: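 VDR-bla cells were treated with compound plus 3 nM final 1alpha,25-dihydroxyvitamin D3 for 16 h at 37C. Beta-lactamase reporter read by B/G FRET substrate fluorescence after 2 h at room temperature. qHTS format.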

[16] = biological target: Bile acid receptor (Homo sapiens) (UniProt Q96RI1); assay: qHTS assay to identify small molecule antagonists of the farnesoid-X-receptor (FXR) signaling pathway (AID 743217; active means well fitted inhibition curve with a large enough effect in the signal ratio in the repeat runs, not every such curve was filed as active; the % refers to the signal ratio)
Summary of the method: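 Antagonist mode: chenodeoxycholic acid at 50 uM final stimulates a UAS-driven beta-lactamase reporter in HEK 293T FXR-bla cells during 16 h, 37C compound exposure. Read-out is FRET substrate fluorescence after 2 h at room temperature.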

[17] = biological target: Bile acid receptor (Homo sapiens) (UniProt Q96RI1); assay: qHTS assay to identify small molecule agonists of the farnesoid-X-receptor (FXR) signaling pathway (AID 743220; active means well fitted activation curve with a large enough effect in the signal ratio in the repeat runs, not every such curve was filed as active; the % refers to the signal ratio)
Summary of the method: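 FXR-UAS-bla HEK 293T cells carrying a UAS-driven beta-lactamase reporter were plated for 5 h at 37C/5% CO2, then exposed to DMSO-dissolved Tox21 10K compounds for 16 h at 37C. A LiveBLAzer B/G FRET substrate was loaded for 2 h at room temperature before fluorescence reading.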

[18] = qHTS assay to identify aromatase inhibitors - cell viability counter screen (AID 743084);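 further: cells stimulated with testosterone during compound exposure; nearly all actives have a fitted effect of over 55% in size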
[19] = biological target: Aryl hydrocarbon receptor (Homo sapiens) (UniProt P35869); assay: qHTS assay to identify small molecule that activate the aryl hydrocarbon receptor (AhR) signaling pathway (AID 743085);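 further: HG2L7.5c1 human HepG2 liver cells with stably integrated DRE-driven firefly reporter; series mostly up to about 70 µM; nearly all actives have a fitted effect of over 15% in size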
Summary of the method: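 HepG2 cells stably carrying a 20-DRE firefly luciferase reporter (HG2L7.5c1) treated with compound for 24 hr at 37C. Luciferase read by ONE-Glo luminescence, with CellTiter-Fluor viability read first.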

[20] = biological target: Peroxisome proliferator-activated receptor gamma (Homo sapiens) (UniProt P37231); assay: qHTS assay to identify small molecule agonists of the peroxisome proliferator-activated receptor gamma (PPARg) signaling pathway (AID 743094; active means well fitted activation curve with a large enough effect in the signal ratio in the repeat runs, not every such curve was filed as active; the % refers to the signal ratio)
Summary of the method: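 Agonist activity was taken from a beta-lactamase reporter (FRET substrate, 1 h at room temperature) in HEK293H cells carrying a PPARg UAS-bla construct. Compounds in DMSO were incubated 17 h at 37C after a 5 h cell pre-incubation.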

Measured: Potency

Peroxisome proliferator-activated receptor gamma (Homo sapiens), sequence (P37231 whole entry, looked up): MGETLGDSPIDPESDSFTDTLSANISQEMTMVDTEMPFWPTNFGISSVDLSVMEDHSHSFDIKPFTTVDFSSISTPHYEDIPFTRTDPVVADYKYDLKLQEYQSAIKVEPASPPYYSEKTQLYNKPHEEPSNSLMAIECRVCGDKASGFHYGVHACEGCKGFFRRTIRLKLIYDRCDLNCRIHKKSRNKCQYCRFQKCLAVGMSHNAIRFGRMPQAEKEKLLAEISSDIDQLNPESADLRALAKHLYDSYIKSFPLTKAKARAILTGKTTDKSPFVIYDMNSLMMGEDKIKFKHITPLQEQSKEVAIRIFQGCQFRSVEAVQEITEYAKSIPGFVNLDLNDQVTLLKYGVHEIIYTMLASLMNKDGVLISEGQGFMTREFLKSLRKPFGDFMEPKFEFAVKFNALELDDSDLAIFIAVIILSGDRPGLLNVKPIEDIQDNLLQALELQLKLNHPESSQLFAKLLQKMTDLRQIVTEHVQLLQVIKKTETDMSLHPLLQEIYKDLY
Peroxisome proliferator-activated receptor delta (Homo sapiens), sequence (Q03181 whole entry, looked up): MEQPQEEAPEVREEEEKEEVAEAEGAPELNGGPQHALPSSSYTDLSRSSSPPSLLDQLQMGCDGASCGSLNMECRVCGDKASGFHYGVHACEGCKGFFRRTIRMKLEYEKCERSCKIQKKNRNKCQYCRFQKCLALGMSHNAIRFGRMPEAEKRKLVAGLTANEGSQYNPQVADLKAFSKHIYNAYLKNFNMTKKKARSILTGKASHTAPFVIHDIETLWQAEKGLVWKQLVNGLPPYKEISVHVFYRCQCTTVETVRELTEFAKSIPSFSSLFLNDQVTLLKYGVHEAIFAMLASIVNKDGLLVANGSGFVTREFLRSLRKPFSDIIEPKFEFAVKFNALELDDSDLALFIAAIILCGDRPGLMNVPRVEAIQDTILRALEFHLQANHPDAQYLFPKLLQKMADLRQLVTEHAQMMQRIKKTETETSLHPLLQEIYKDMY
Vitamin D3 receptor (Homo sapiens), sequence (P11473 whole entry, looked up): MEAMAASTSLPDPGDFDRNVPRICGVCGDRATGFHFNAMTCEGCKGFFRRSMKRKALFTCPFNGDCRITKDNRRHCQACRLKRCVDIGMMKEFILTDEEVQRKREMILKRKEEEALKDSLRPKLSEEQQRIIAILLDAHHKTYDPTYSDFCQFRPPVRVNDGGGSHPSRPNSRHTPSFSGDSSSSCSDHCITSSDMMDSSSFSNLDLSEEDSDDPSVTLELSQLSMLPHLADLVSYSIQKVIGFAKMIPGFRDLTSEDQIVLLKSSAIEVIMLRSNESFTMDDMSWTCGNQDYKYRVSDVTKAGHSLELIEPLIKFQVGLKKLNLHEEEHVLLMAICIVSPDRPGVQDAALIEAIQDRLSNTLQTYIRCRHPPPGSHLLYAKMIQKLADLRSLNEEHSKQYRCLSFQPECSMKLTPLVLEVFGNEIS
Bile acid receptor (Homo sapiens), sequence (Q96RI1 whole entry, looked up): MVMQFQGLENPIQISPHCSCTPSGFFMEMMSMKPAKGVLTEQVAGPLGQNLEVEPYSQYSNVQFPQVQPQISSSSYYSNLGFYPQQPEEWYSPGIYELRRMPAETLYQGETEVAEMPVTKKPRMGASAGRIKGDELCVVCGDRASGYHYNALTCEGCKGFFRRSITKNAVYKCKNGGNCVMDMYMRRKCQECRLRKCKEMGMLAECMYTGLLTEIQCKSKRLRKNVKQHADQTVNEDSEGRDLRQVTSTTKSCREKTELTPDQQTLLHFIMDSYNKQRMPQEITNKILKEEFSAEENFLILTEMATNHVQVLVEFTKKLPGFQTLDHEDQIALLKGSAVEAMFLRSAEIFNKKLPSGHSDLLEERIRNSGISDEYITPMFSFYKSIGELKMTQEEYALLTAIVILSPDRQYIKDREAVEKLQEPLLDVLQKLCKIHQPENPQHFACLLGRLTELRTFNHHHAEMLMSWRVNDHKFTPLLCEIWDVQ
Aryl hydrocarbon receptor (Homo sapiens), sequence (P35869 whole entry, looked up): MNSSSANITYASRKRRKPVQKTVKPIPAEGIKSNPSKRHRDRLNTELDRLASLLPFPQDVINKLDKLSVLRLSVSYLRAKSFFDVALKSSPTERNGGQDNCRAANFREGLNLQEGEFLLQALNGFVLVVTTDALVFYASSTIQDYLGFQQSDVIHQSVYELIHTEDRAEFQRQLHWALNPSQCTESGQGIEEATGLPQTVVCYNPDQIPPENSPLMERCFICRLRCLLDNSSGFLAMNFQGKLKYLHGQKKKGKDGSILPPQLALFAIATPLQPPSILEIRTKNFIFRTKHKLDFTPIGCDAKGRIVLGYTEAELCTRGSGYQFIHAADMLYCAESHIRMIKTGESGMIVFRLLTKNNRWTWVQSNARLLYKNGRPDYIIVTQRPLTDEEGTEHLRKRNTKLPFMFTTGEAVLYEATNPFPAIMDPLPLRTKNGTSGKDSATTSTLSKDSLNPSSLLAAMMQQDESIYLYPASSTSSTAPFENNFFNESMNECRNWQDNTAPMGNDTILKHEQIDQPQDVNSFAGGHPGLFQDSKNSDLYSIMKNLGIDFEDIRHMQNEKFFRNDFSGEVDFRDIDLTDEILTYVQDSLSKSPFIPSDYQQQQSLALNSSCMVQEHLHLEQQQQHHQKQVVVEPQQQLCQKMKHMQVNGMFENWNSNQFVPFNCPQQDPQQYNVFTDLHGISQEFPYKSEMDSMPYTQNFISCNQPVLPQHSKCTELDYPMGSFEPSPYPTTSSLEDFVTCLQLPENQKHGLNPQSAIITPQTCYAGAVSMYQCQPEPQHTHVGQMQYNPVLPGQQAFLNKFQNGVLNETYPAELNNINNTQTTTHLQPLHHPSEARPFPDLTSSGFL

CN1N=C(C(N)=O)CCC1=O
not listed: [13] | [14] | [15] | [16] | [17] | [18] | [19] | [20]
inactive: all other assays above

C=CCOCC(CC)(CO)COCC=C
inactive: [13] | [2] | [3] | [5] | [6] | [7] | [8] | [9] | [14] | [10] | [15]

CCS(=O)(=O)c1ccc(OC)c(C(=O)OC)c1
not listed: [1] | [6] | [12] | [13] | [15] | [18] | [19] | [20]
inactive: all other assays above

Cc1cccc(C)c1NC(=O)C(C)N (stereo not given)
inactive: [18] | [13] | [5] | [6] | [7] | [8] | [9] | [10] | [11] | [12] | [15]

COc1ccc(CCN(C)CCCC(C#N)(c2cc(OC)c(OC)c(OC)c2)C(C)C)cc1OC (stereo not given)
inactive: [19] | [13] | [2] | [3] | [6] | [7] | [8] | [9] | [10] | [11] | [12]

CN(C(=O)c1c(O)c2ccccc2n(C)c1=O)c1ccccc1
not listed: [1] | [6] | [16] | [17] | [19]
inactive: all other assays above

NC(=O)c1cn(Cc2c(F)cccc2F)nn1
not listed: [1] | [5] | [18] | [19] | [20]
inactive: all other assays above

CC(NC(CCc1ccccc1)C(=O)O)C(=O)N1C(=O)N(C)CC1C(=O)O (stereo not given)
not listed: [10] | [13] | [14] | [18] | [19] | [20]
inactive: all other assays above

CCCCCCCCS(=O)(=O)Cl
not listed: [3] | [6] | [16] | [17] | [18]
inactive: all other assays above

COc1ccc2c(c1)CCCC2=O
not listed: [8] | [10] | [13] | [14] | [18] | [19] | [20]
inactive: all other assays above

CC(C)=CCCC(C)CC(=O)O (stereo not given)
not listed: [1] | [5] | [7] | [11] | [14] | [16] | [17] | [18]
inactive: all other assays above

CCc1cccc2c(CCO)c[nH]c12
not listed: [8] | [13] | [14] | [16] | [17] | [18] | [19] | [20]
inactive: all other assays above

CCN(CC)CCOCCOC(=O)C1(c2ccccc2)CCCC1
inactive: [19] | [20] | [2] | [3] | [5] | [7] | [9] | [16] | [17] | [11]

Cc1cnc(NS(=O)(=O)c2ccc(N)cc2)nc1
inactive: [2] | [3] | [4] | [5] | [7] | [8] | [9] | [14] | [11] | [12] | [15]

CN(C)CCCSc1ccccc1NC(=O)/C=C/c1ccccc1
not listed: [1] | [6] | [10] | [16] | [19]
inactive: all other assays above

Cc1[nH]c(=O)c(C#N)cc1-c1ccc2nccn2c1
not listed: [1] | [16] | [17] | [18] | [19] | [20]
inactive: all other assays above

CC(C)NCCCC1(C(N)=O)c2ccccc2-c2ccccc21
not listed: [9] | [13] | [14] | [16] | [17] | [18] | [19] | [20]
inactive: all other assays above

CC/C=C\CC/C=C/C(OCC)OCC
inactive: [13] | [2] | [4] | [7] | [8] | [9] | [14] | [10] | [11]

Cc1nc2c([nH]1)c(=O)n(C)c(=O)n2Cc1ccco1
not listed: [1] | [6] | [8] | [14] | [19] | [20]
inactive: all other assays above

COc1nc(N)nc2c1ncn2[C@@H]1O[C@H](CO)[C@@H](O)[C@@H]1O
not listed: [1] | [8] | [9] | [14] | [16] | [17] | [19] | [20]
inactive: all other assays above
